Compounds with a hit are over-represented: about 2% of the library has one in this group of screens.
Gli-Sufu antag – Gli-Sufu pathway antagonists, primary screen, luciferase luminescence, Sufu-KO-LIGHT cells, uHTS. Sufu-KO-LIGHT fibroblasts, Gli luciferase reporter luminescence. inhibition, % at 5 µM. 340,000 tested, 0.74% active;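 active means inhibition above about 55%, limit read from the data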;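 further: 0% = DMSO-treated cells and 100% = wells with medium but no cells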
GalR3 antagonist – GalR3 antagonists in HEK293 cells, primary screen, cell-based, fluorescence readout; Galanin receptor type 3 (Homo sapiens), O60755; HEK293 GalR3-CNG cAMP membrane potential fluorescence; galR3 body fused to GalR1 C-terminus; inhibition, % at 3 µM; 360,000 tested, 0.44% active;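 active means inhibition above the screen-wide average plus 3 SD, cut at about 13% in these data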;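 further: forskolin and galanin both at EC90 stimulate the cells; cAMP rise reported by CNG channel membrane potential dye signal; 0% = forskolin plus galanin with DMSO and 100% = forskolin alone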
NR2F2 inh – NR2F2 transcriptional activity inhibitors, primary screen, cell-based, luciferase reporter, HEK293T, luminescence; COUP transcription factor 2 (Homo sapiens), P24468; HEK293T NGFI-A luciferase reporter; inhibition, % at 8.6 µM; 370,000 tested, 0.7% active;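 active means inhibition above a per-plate cutoff, mean inhibition of test wells between control levels plus 3 SD, cut at about 38% in these data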;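 further: cells cotransfected with COUP-TFII expression vector driving the NGFI-A reporter; 0% = median of COUP-TF2 test wells and 100% = reporter-only cells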
Target sequence (P24468 whole entry, looked up): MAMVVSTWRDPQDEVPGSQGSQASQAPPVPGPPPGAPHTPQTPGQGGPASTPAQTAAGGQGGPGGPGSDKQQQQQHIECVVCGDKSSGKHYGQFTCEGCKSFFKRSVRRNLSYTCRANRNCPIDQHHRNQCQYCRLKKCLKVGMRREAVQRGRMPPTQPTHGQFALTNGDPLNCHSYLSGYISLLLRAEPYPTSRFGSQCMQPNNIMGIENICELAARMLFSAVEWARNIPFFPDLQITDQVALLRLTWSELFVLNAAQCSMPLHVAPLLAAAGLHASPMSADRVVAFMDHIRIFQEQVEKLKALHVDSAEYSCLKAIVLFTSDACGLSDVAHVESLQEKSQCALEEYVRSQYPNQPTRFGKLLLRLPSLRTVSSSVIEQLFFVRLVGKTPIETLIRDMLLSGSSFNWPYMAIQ
Jurkat NFkB inh – inhibitors of induced NF-kB luciferase reporter, primary screen, TCR NF-kB activation inhibitor project, cell-based, luminescence, uHTS. Jurkat, PMA/ionomycin-induced NF-kB luciferase reporter. inhibition, % at 4 µM. 330,000 tested, 0.53% active. AID 435003, 2010; in the data active means inhibition above about 50%
697 NFkB inh – inhibitors of PMA/ionomycin-induced NF-kB reporter, 697 cells, primary screen, B-cell NF-kB inhibitor project, cell-based, luminescence, uHTS; 697 B-cell NF-kB luciferase reporter, 16 h; inhibition, % at 4 µM; 330,000 tested, 0.33% active; AID 435022, 2010; in the data active means inhibition above about 35%
Gli antag conf – Gli-SUFU pathway antagonists, confirmation, single concentration, luciferase luminescence, Sufu-KO-LIGHT cells | shares compounds with Gli-Sufu antag | Gli luciferase reporter | inhibition, % at 5 µM | 2,500 tested, 40% active | AID 602428, 2012;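 active means mean inhibition at 5 µM reaching about 45%, limit read from the data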;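 further: plate controls were DMSO-treated cells for no effect and wells lacking cells for full effect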
SufuKO cytotox – cytotoxicity in Sufu-KO-LIGHT cells, confirmation, cytotoxicity control for Gli-SUFU antagonist project, cell-based, ATP luminescence, single concentration | shares compounds with Gli-Sufu antag | cytotoxicity, % at 5 µM | 2,500 tested, 32% active | AID 651994, 2013;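 active means mean cytotoxicity at 5 µM above about 25%, limit read from the data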;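 further: cells exposed to compound overnight for roughly 16 to 18 hours; plate controls were DMSO wells with cells for no effect and medium without cells for full effect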
Wnt3a cs – Wnt3a reporter signal inhibition, confirmation, counter-screen for Gli-SUFU antagonist project, Wnt-LIGHT cells, luminescence, single concentration; shares compounds with Gli-Sufu antag; Wnt3a-driven luciferase reporter; inhibition, % at 6.25 µM; 2,500 tested, 20% active; AID 651995, 2013;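 active means mean inhibition above about 25%, limit read from the data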
Starred values were filed as active, the others as inactive; x = not tested or not shown.

SMILES	Gli-Sufu antag	GalR3 antagonist	NR2F2 inh	Jurkat NFkB inh	697 NFkB inh	Gli antag conf	SufuKO cytotox	Wnt3a cs
CCOc1ccc(-n2c(COc3ccc(C)cc3)nnc2SCC(=O)c2ccc3ccccc3c2)cc1	x	x	17	x	x	x	x	x
O=C(COC(=O)c1ccc2[nH]c3c(c2c1)CCCC3)Nc1ccc(Cl)cc1Cl	-2	-7	11	19	-11	x	x	x
CCCC[C@H]1C2CC(OC(=O)Nc3ccccc3Cl)C(C2)[C@H]2CCCCN21 (stereo not given in full)	x	x	4	x	x	x	x	x
COc1cccc(NC(=O)CNC(=O)[C@@H]2Cc3ccccc3CN2C(=O)OC(C)(C)C)c1	65*	2	6	11	7	24	9	-27
CC(=O)c1ccc(N/C=C/C(=O)c2ccc(Br)cc2)cc1	-58	-9	2	-96	-173	x	x	x
COc1cc(C(=O)N(C)CC2CCN(CCc3cccc(C(F)(F)F)c3)CC2)ccc1C	58*	-14	17	4	-7	21	-7	-30
O=C(COC(=O)c1ccc2[nH]c3c(c2c1)CCCC3)Nc1ccccc1Cl	51	6	5	3	5	47*	7	-23
CC(C)(N[C@@H](Cc1c[nH]c2ccccc12)C(=O)NCC(c1ccccc1)c1ccccc1)C(=O)NC1CCCCC1	x	x	12	x	x	x	x	x
O=C(c1cccc(Cl)c1)N1CCN(c2ccccn2)CC1	3	0	14	3	-8	x	x	x
O=c1c2ccccc2c2ccccc2c(=O)n1Cc1cccnc1	59*	-1	-5	-2	8	7	11	-6
O=C(NC1CCN(Cc2ccccc2)CC1)C1CCN(S(=O)(=O)c2cccc3cccnc23)CC1	-15	-2	20	2	7	x	x	x
CCN(CC)S(=O)(=O)c1cccc(NC(=O)/C=C/c2cccc([N+](=O)[O-])c2)c1	51	0	10	x	x	23	14	-45
COc1cc2[nH]c(=S)n(Cc3ccccc3)c(=O)c2cc1OC	-6	3	11	7	-1	x	x	x
COc1ccc(C(=O)NCC(=O)N2CCCCC2)cc1OC	-5	3	-5	-7	-1	x	x	x
O=C(CCC(=O)c1ccccc1)Nc1ccc(C(=O)O)cc1	99*	-3	15	-16	-36	19	7	6
COc1ccc(N(CC(=O)Nc2nccs2)S(=O)(=O)c2c(C)nn(C)c2C)cc1	58*	x	4	2	15	32	4	3
COc1ccc(NS(=O)(=O)c2ccc(N/N=C(\C)c3ccncc3)c([N+](=O)[O-])c2)cc1	66*	-2	14	27	-69	66*	25	35*
COc1ccc(CNCC(O)(c2ccc(F)cc2)c2ccc(F)cc2)cc1OC	65*	-14	26	-16	-23	23	36*	-41
CCCc1cc(=O)oc2cc(C)cc(OCC(=O)N3CCC(C(=O)O)CC3)c12	55	-7	10	4	11	19	-3	12
CCN1CCN(Cc2ccc(NC(=O)c3ccc(C)c(NC(=O)c4nccn4C)c3)cc2C(F)(F)F)CC1	43	0	1	-20	-8	x	x	x
COc1ccc(/C=C/c2c(-c3ccc(OC)cc3)oc3ccc(-c4ccc(OC)cc4)cc23)cc1	-19	-4	-5	-3	15	x	x	x

Compound activity deposited in PubChem by several laboratories.
